Measurements: PubChem BioAssay (NCI)
Compounds without any hit were thinned out: in the full panel of roughly 83,000, 20% have a hit.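 Compound tested at a single concentration for 48 hours in 96-well plates; a percent growth value below 10 was scored as active.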 A number with no mark means an inactive call. Activity calls are given as the source filed them.

System: HL-60(TB) leukemia
Assay: NCI-60 one-dose screen, 48 h (100 = growth as untreated, 0 = no growth, -100 = all killed)
Conditions: 10 µM unless noted

SMILES	growth
COc1ccc2[nH]cc(-c3nnc(N)nc3-c3c[nH]c4ncc(Br)cc34)c2c1	103%
N#Cc1c(-c2ccc(Cl)cc2)cc(-c2ccccc2)nc1OCc1ccccc1	77.3%
COc1ccc(N=Nc2c(N)nn3c(-c4ccc([N+](=O)[O-])cc4)ccnc23)cc1	85.7%
O=C(CSc1nnc(-c2c[nH]c3ccccc23)n1-c1ccccc1)Nc1ccc(C(=O)/C=C/c2cccc([N+](=O)[O-])c2)cc1	86.8%
N#Cc1ccc(-c2nn(-c3ccc(C(=O)O)cc3)cc2CNc2ccc(Cl)cc2)cc1	87.8%
Brc1ccc(/C=N/Nc2ncnc3sc4c(c23)CCN(Cc2ccccc2)C4)cc1	19.9%
Cc1cc(C(NC(=O)C2CC3(CC(Nc4cccc5c4C(=O)N(C4CCC(=O)NC4=O)C5=O)C3)C2)c2ccc3c(c2)OC(F)(F)O3)c(O)c2ncccc12 (configuration not stated)	-16.4% (active)
COc1cc2c(c(OC)c1OC)C(=O)CC(c1cccc(NC(=O)c3cccc(N)c3)c1)O2 (configuration not stated)	86.4%
COc1cc2c(cc1OC)/C(=C\c1sc(Nc3ccc(O)cc3)nc1O)C(C(=O)O)=N2	-17.5% (active)
COc1cc(C2CC(c3cc(OC)c(OC)c(OC)c3)=NN2c2ccccc2)ccc1OCc1ccc(C)cc1 (configuration not stated)	101%
COc1cc2c(c(OC)c1OC)C(=O)CC(c1cccc(NC(=O)c3cc(N)ccc3Cl)c1)O2 (configuration not stated)	52.2%
Clc1ccc(/C=N/Nc2ncnc3sc4c(c23)CCN(Cc2ccccc2)C4)cc1	-8.28% (active)
